Screening results deposited in PubChem BioAssay by several laboratories.
The list is not random: actives were taken first. Their share in the collection is about 2.9%.
EP2 antag – human EP2 receptor antagonists, primary screen, TR-FRET cAMP, C6 glioma cells; Prostaglandin E2 receptor EP2 subtype (Homo sapiens), P43116; C6 glioma cells expressing human EP2; cells stimulated with saturating PGE2; inhibition, % at 25 µM; 0.52% of 260,000 active;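 active means percent inhibition above 40 after rounding to a whole number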;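 further: rat C6 glioma host cells with rolipram phosphodiesterase inhibitor present; the protocol text gives 20 µM as final concentration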
PG9 Ab binder – binders of HIV-1 gp120 antibody PG9, primary screen, biochemical, TR-FRET; HIV-1 gp120 / PG9 antibody interaction; TR-FRET gp120-PG9 antibody binding; inhibition, % at 6.7 µM; 0.43% of 360,000 active; in the data active means inhibition above about 8.5%
SKN-1 inh – suppressors of acrylamide-induced Pgst-4::GFP reporter in worms, primary screen, SKN-1 inhibitor project, whole organism, uHTS, GFP/RFP fluorescence ratio, strain VP596; C. elegans VP596 Pgst-4::GFP/RFP ratio, 24 h; inhibition, % at 21.8 µM; 0.49% of 360,000 active; AID 624304, 2012;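 active means interference check ratio from 0.5 to 1.5 plus GFP to RFP signal ratio inhibition reaching or exceeding a fixed threshold, cut at about 30% in these data, passing the limit was not always enough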
RAM inhibit – inhibitors of the yeast RAM network, primary screen, dse1pr::URA3 reporter, 5-FOA selection | S. cerevisiae dse1pr::URA3 reporter, 5-FOA growth OD615, 2 d; analog-sensitive cbk1-as2 kinase mutant strain | 1.8% of 190,000 active | inhibition, % at 50 µM;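 active means inhibition above a set limit, 3 SD over mean compound inhibition, cut at about 8.4% in these data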;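 further: 0% = DMSO-only wells with no growth and 100% = 10 µM 1-NA-PP1 full growth; inhibition rescues growth on 5-FOA so higher OD means more RAM inhibition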
NR1D1 modulator – modulators of Rev-erb alpha DNA binding, primary screen, biochemical, FITC-DNA, fluorescence polarization, uHTS; activity, % at 10 µM; Rev-erbα–FITC-DNA binding, 90 min; Nuclear receptor subfamily 1 group D member 1 (Homo sapiens), P20393; 0.79% of 370,000 active;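 active means activity above about 14%, limit read from the data; passing the limit was not always enough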;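 further: 0% = DMSO wells with 35 nM protein and 100% = DMSO wells with 750 nM protein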
Target sequence (P20393 whole entry, looked up): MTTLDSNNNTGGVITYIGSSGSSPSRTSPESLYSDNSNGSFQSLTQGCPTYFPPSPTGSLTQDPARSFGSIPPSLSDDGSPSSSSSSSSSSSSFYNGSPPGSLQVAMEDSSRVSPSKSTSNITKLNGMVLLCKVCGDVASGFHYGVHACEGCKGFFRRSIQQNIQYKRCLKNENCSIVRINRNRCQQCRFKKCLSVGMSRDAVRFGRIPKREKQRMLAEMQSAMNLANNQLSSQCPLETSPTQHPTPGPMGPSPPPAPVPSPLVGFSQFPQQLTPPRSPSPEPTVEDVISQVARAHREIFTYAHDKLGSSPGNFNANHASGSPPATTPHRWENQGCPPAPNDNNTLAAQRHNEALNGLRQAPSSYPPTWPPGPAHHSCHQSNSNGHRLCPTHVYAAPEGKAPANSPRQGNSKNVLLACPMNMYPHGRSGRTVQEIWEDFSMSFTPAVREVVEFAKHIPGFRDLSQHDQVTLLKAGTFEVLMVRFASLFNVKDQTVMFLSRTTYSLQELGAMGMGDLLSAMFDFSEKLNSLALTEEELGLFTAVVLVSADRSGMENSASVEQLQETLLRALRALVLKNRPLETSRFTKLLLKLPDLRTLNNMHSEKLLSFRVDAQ
EP2 mod – EP2 receptor modulators, cAMP readout, primary screen, cell-based, HTRF cAMP, PGE2 stimulation; induction, % at 25 µM; EP2-expressing cells, cAMP HTRF FRET, PGE2 co-stimulation; Prostaglandin E2 receptor EP2 subtype (Homo sapiens), P43116; AID 940, 2007; 0.83% of 260,000 active;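 active means compounds whose cAMP rise, as percent of the full-agonist control response, exceeds 60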;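 further: rat C6 glioma line stably carrying human EP2 under a CMV promoter; the protocol text gives 20 µM as final concentration; 100% = response of wells given 1 µM PGE2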
Rev-erbA confirm – modulators of Rev-erb alpha DNA binding, confirmation, biochemical, FITC-DNA, fluorescence polarization, single point | activation, % at 25 µM | 90 min | 61% of 3,000 active | shares compounds with NR1D1 modulator;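 active means activation at or above a set limit, or at least 3 SD above the negative control mean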;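 further: 0% = 35 nM protein with DMSO and 100% = 750 nM protein high control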
RORg DNA counter – modulation of RORgamma DNA binding, dose response, counter-screen for Rev-erb alpha modulator project, biochemical, fluorescence polarization, FITC-DNA | purified RORgamma protein-FITC-DNA binding | 8% of 910 active | shares compounds with NR1D1 modulator | IC50, µM | AID 1259320, 2017;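 active means Compounds whose fitted half-maximal concentration for disrupting protein-DNA binding is below 10 micromolar; the record names Rev-erb in its text, so the target is in doubt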
* marks the source's active call; other numbers are inactive results; . = no result shown.

SMILES	EP2 antag	PG9 Ab binder	SKN-1 inh	RAM inhibit	NR1D1 modulator	EP2 mod	Rev-erbA confirm	others
COc1cc(/C=C2/CCCC(C(=O)C(F)(F)F)=C2O)ccc1O	14	-1	14	.	2	-13	.
COc1ccc2oc(C(=O)Nc3ccccc3N3CCOCC3)c(C)c2c1	.	2	5	.	29*	.	9
N#Cc1cc2ccccc2nc1SCC(=O)Nc1ccc(S(=O)(=O)N2CCCC2)cc1	7	0	-7	4	30*	22	24*
CNC(=O)COC(=O)c1cc2c(C)nn(-c3ccc(F)cc3)c2s1	6	1	1	4	17*	21	14
Cc1cc(NC(=O)COC(=O)C2CC(=O)N(c3ccc(Cl)cc3)C2)no1 (stereo not drawn)	.	0	-1	.	22*	.	-8
CC(=O)c1cccc(NC(=O)Cn2nc(-c3ccc(Cl)cc3)ccc2=O)c1	9	0	-12	0	23*	-96	12
COc1ccc(-c2ccc(C3C(C#N)=C(N)Oc4n[nH]c(C)c43)o2)cc1 (stereo not drawn)	18	-1	23	2	22*	-32	19*
CCN1CCCC1CN(Cc1cc2c(C)ccc(C)c2[nH]c1=O)C(=O)Nc1cccc(Cl)c1 (stereo not drawn)	5	.	.	.	.	-30	.
Cc1ccc(C(C(=O)NCc2ccccc2)N(Cc2cccs2)C(=O)c2ccc3c(c2)OCCO3)cc1 (stereo not drawn)	2	2	2	5	9	-1	.
O=C(CSc1nc(-c2ccccc2F)nc2nc[nH]c12)Nc1c(Cl)cc(Cl)cc1Cl	18	0	.	3	38*	17	11
Fc1cccc(-c2nnn3c2nc(Cl)c2ccccc23)c1	11	1	1	1	90*	4	19*
COc1ccc2ccccc2c1/C=C\c1nc(O)c([N+](=O)[O-])c(=O)[nH]1	11	.	.	.	.	19	.
Cc1cc(C)nc(N2CCC(C(=O)Nc3ccc4c(c3)CCC4)CC2)n1	7	0	21	4	-7	2	.
COc1ccc(-c2nnn3c2nc(NCc2ccccc2)c2ccccc23)cc1	12	-2	11	3	23*	30	17*
CCC(=O)Oc1ccc2c(=O)c(-c3ccc4ccccc4n3)c(CC)oc2c1C	8	-1	-5	1	11	-2	.
CC(C)n1cc(/C=C/c2cc[n+](C)cc2)c2ccccc21	.	-8	-42	.	209*	.	203*	RORg DNA counter=>40
CCCCCOc1ccccc1C(=O)NCCCC(=O)O	7	-1	-8	1	-6	-7	.
CCN(CC)c1ccc2cc(-c3nnc(-c4ccncc4)o3)c(=O)oc2c1	9	-5	-37	1	59*	11	30*
CC(=O)c1cccc(NC(=O)c2csc(-n3nc(C)cc3C(F)(F)F)n2)c1	11	-1	20	2	78*	29	70*	RORg DNA counter=>40
CCCCc1nc2sc3c(SCCN(C)C)ncnc3c2c2c1CCC2	18	0	2	.	31*	0	47*	RORg DNA counter=>40
Cn1cnc2c1c(=O)[nH]c(=O)n2CCO	15	.	.	.	.	2	.
Cc1ccc(C(=O)NNCC(=O)Nc2ccc(Cl)cc2F)cc1	.	0	-4	.	18*	.	1
C1=C(CN2CCC3(CC2)Nc2ccccc2-n2cccc23)COc2ccccc21	9	.	.	.	.	-47	.
CS(=O)(=O)N1CCCc2cc(C(O)CN3CCOCC3)ccc21 (stereo not drawn)	8	.	.	.	.	-9	.
O=c1c2ccccc2nc2sc3ccccc3n12	13	-1	14	5	22*	-6	32*	RORg DNA counter=>40
SMILES	EP2 antag	PG9 Ab binder	SKN-1 inh	RAM inhibit	NR1D1 modulator	EP2 mod	Rev-erbA confirm	others
O=c1c2ccccc2ncn1-c1cccc(Cl)c1	9	-3	16	0	2	7	.
CCN(CC)c1ccc2cc(C(C)=O)c(=O)oc2c1	10	-5	-26	-1	36*	10	9
COCCCN1C(=O)C(O)=C(C(C)=O)C1c1ccc(Cl)cc1Cl (stereo not drawn)	15	.	.	.	.	24	.
O=C(CSc1nnc(NC(=O)C2CCCCC2)s1)NC1CCCC1	16	.	.	.	.	-9	.
Cc1c(C(=O)NCCS(C)=O)oc2c(C)cccc12 (stereo not drawn)	10	.	.	.	.	-23	.
O=C(Cc1ccccc1F)NCCn1nc(-c2cccs2)ccc1=O	7	.	.	.	.	-24	.
COc1ccc(-c2cc(-c3ccccc3)nc(SCC(=O)Nc3nccs3)c2C#N)cc1	19	2	6	2	78*	22	61*	RORg DNA counter=>40
N#Cc1c(-c2ccccc2)cc(C2CC2)nc1SCC(=O)c1cccs1	.	0	-3	4	19*	6	30*
Cc1cc2cc(CN(CCO)S(=O)(=O)c3ccc(Cl)cc3)c(=O)[nH]c2cc1C	13	.	.	.	.	15	.
O=C(O)c1ccc(-n2nc(C(F)(F)F)c3c2-c2ccoc2CC3)cc1	8	-2	-4	0	0	-14	.
Cc1ccccc1NC(=O)Cc1nc(COC(=O)c2cc(Cl)ccc2O)cs1	.	3	-1	.	19*	.	8
O=C(NCc1ccccc1F)C1CCN(C(=O)c2sccc2-n2cccc2)CC1	3	-2	8	1	-1	-8	.
Cc1ccc(C(=O)N[C@@H](C)Cn2nnc3ccccc32)cn1	7	.	.	.	.	7	.
Cc1c(N2C(=O)/C(=C/c3ccc(N(C)C)cc3)N(C)C2=S)c(=O)n(-c2ccccc2)n1C	.	-17	35	.	22*	.	19*
O=C(c1ccccc1)c1nn(-c2cccc(Cl)c2)c2nc(-c3ccccc3)cc(=O)n12	.	0	19	4	24*	37	14
Nc1ccc2c(c1)C/C(=C/c1ccco1)C2=O	6	-2	4	0	-28	-53	.
